From PubChem BioAssay (EPA / NIEHS)
Values joined by “and” are separate entries in the source; they are usually repeats but may differ in a detail not shown here. Identical values can stand only once. Records with an inconclusive call do not appear. The source holds several records for some structures; these can differ, active in one and inactive in another. Active and inactive are the calls of the source. The calls were made as follows, unless noted: active = hit-call score of the fitted dose curve at least 0.9, where 1 is the maximum; inactive = score below 0.9.

Columns and labels:
[1] = read-out: Monocyte Chemoattractant Protein-1 (MCP1), CCL2 (gene 6347); assay: BSK_LPS_MCP1: BioMAP Diversity Plus: LPS Assay for Monocyte Chemoattractant Protein-1 (MCP1) Biomarker Activity (AID 2283081); conditions: primary human HUVEC with PBMC; actives raise or lower the signal;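 as to AC50: secreted MCP-1 protein quantified by ELISA in culture supernatant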
Method in brief: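 Values derive from bidirectional fitting against DMSO of ELISA-measured MCP-1 in a human primary endothelial and mononuclear cell co-culture, 24 h after chemical addition under LPS activation.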

[2] = BSK_LPS_PGE2: BioMAP Diversity Plus: LPS Assay for Prostaglandin E2 (PGE2) Biomarker Activity (AID 2283082); conditions: primary human HUVEC with PBMC; actives raise or lower the signal
Method in brief: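 Endpoint derived from bidirectional curve fitting versus DMSO of ELISA-measured PGE2 in LPS-stimulated human primary vascular co-culture (HUVEC with PBMC) harvested at 24 h.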

[3] = read-out: Macrophage colony-stimulating factor (MCSF), CSF1 (gene 1435); assay: BSK_LPS_MCSF: BioMAP Diversity Plus: LPS Assay for Macrophage colony-stimulating factor (MCSF) Biomarker Activity (AID 2283083); conditions: primary human HUVEC with PBMC; actives raise or lower the signal
Method in brief: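 Bidirectional fit versus DMSO of ELISA-measured M-CSF in co-cultured human umbilical vein endothelial cells and PBMC, sampled 24 h after dosing.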

[4] = read-out: Tissue Factor, F3 (gene 2152); assay: BSK_LPS_TissueFactor: BioMAP Diversity Plus: LPS Assay for Tissue Factor Biomarker Activity (AID 2283084); conditions: primary human HUVEC with PBMC; actives raise or lower the signal
Method in brief: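 Read-out: CD142 ELISA, 24 h. System: LPS-driven human endothelial/PBMC co-culture. Analysis: up- or down-signal fitted against DMSO.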

[5] = read-out: Tumor necrosis factor (Homo sapiens) (UniProt P01375); assay: BSK_LPS_TNFa: BioMAP Diversity Plus: LPS Assay for Tumour Necrosis Factor alpha (TNFa) Biomarker Activity (AID 2283085); conditions: primary human HUVEC with PBMC; actives raise or lower the signal
Method in brief: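 Primary human vascular co-culture of HUVEC and PBMC; TNFa ELISA 24 h after treatment, analysed as increase or decrease relative to DMSO control.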

[6] = read-out: Vascular cell adhesion molecule 1 (VCAM1), VCAM1 (gene 7412); assay: BSK_LPS_VCAM1: BioMAP Diversity Plus: LPS Assay for Vascular cell adhesion molecule 1 (VCAM1) Biomarker Activity (AID 2283086); conditions: primary human HUVEC with PBMC; actives raise or lower the signal
Method in brief: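 Primary human vascular co-culture (umbilical vein endothelium plus PBMC) stimulated with LPS received chemical; 24 h later VCAM-1 was read by ELISA. Overt cytotoxicity was assessed by sulforhodamine B staining of parallel cultures at the same time point.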

CD38, CD38 (gene 952) = assay: BSK_SAg_CD38: BioMAP Diversity Plus: SAg Assay for CD38 Biomarker Activity (AID 2283087); conditions: primary human HUVEC with PBMC; actives raise or lower the signal
Method in brief: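 Fluorescence ELISA of cell-surface CD38 served as the read-out, with either increase or decrease fitted against DMSO controls. Cells were a human umbilical vein endothelium plus PBMC co-culture under SEB/TSST-1 stimulation, measured 24 h after dosing.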

CD40, CD40 (gene 958) = assay: BSK_SAg_CD40: BioMAP Diversity Plus: SAg Assay for CD40 Biomarker Activity (AID 2283088); conditions: primary human HUVEC with PBMC; actives raise or lower the signal
Method in brief: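 Endpoint derived by fitting increases or decreases versus DMSO controls. CD40 is detected by fluorescence ELISA in a human vascular co-culture of endothelium and PBMC at 24 h.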

CD69, CD69 (gene 969) = assay: BSK_SAg_CD69: BioMAP Diversity Plus: SAg Assay for CD69 Biomarker Activity (AID 2283089); conditions: primary human HUVEC with PBMC; actives raise or lower the signal;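 as to AC50: cell surface CD69 protein quantified by ELISA with fluorescence detection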
Method in brief: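 Values derive from bidirectional fitting relative to DMSO vehicle. Cells: umbilical vein endothelium plus peripheral blood mononuclear cells, treated 24 h before fluorescent ELISA for CD69.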

[7] = read-out: Monocyte Chemoattractant Protein-1 (MCP1), CCL2 (gene 6347); assay: BSK_SAg_MCP1: BioMAP Diversity Plus: SAg Assay for Monocyte Chemoattractant Protein-1 (MCP1) Biomarker Activity (AID 2283090); conditions: primary human HUVEC with PBMC; actives raise or lower the signal
Method in brief: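 MCP-1 levels in the endothelial–PBMC SAg co-culture were quantified by ELISA at 24 h post-dosing; both increases and decreases versus DMSO scored. Cytotoxicity monitored by SRB total protein in parallel cultures.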

[8] = read-out: E-selectin (Homo sapiens) (UniProt P16581); assay: BSK_SAg_Eselectin: BioMAP Diversity Plus: SAg Assay for Eselectin Biomarker Activity (AID 2283091); conditions: primary human HUVEC with PBMC; actives raise or lower the signal
Method in brief: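 Endpoint values derive from bidirectional fitting relative to DMSO, using ELISA-measured E-selectin in a human vascular co-culture (umbilical vein endothelium plus PBMC) sampled 24 h after dosing.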

[9] = read-out: Monokine induced gamma interferon (MIG), CXCL9 (gene 4283); assay: BSK_SAg_MIG: BioMAP Diversity Plus: SAg Assay for Monokine induced gamma interferon (MIG) Biomarker Activity (AID 2283092); conditions: primary human HUVEC with PBMC; actives raise or lower the signal
Method in brief: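 Values reflect bidirectional fitting of ELISA-measured MIG against DMSO vehicle, taken 24 h after dosing of a co-culture of human umbilical vein endothelial cells and peripheral blood mononuclear cells.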

[10] = read-out: Interleukin-8 (IL8), CXCL8 (gene 3576); assay: BSK_SAg_IL8: BioMAP Diversity Plus: SAg Assay for Interleukin-8 (IL8) Biomarker Activity (AID 2283094); conditions: primary human HUVEC with PBMC; actives raise or lower the signal
Method in brief: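 In this co-culture of human umbilical vein endothelium with peripheral blood mononuclear cells, IL-8 is assayed by ELISA at 24 h. DMSO serves as baseline for bidirectional curve fitting.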

[11] = BSK_SAg_Proliferation: Cell Proliferation Assessment in the BioMAP Diversity Plus: SAg Assay (AID 2283095); conditions: primary human HUVEC with PBMC;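 also: relative cell number as total protein by SRB absorbance in sub-confluent culture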
Method in brief: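 Readout is SRB-stained protein (560 nm) in a primary human HUVEC and PBMC co-culture; sub-confluent cultures are read at 96 h. Activity is fitted bidirectionally using DMSO as baseline.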

[12] = BSK_SAg_SRB: Viability Assessment in the BioMAP Diversity Plus: SAg Assay (AID 2283096); conditions: primary human HUVEC with PBMC;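 also: cells read one day after compound addition; hits may be either gain or loss of signal compared with DMSO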
Method in brief: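 Endothelial/PBMC primary human co-culture; compound 24 h; fix 10% TCA, stain 0.1% SRB, A560; protein content as cytotoxicity proxy; bidirectional curve fit, DMSO = baseline.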

[13] = biological target: human CYP2A6, CYP2A6 (gene 1548) (UniProt P11509); assay: NVS_ADME_hCYP2A6: NovaScreen (NVS) CYP450-related Enzyme Activity (ADME) Assay for human CYP2A6 (AID 2283099; active = hit-call score of the fitted dose curve at least 0.9, where 1 is the maximum)
Sequence of human CYP2A6, CYP2A6 (gene 1548) (P11509 whole entry, looked up): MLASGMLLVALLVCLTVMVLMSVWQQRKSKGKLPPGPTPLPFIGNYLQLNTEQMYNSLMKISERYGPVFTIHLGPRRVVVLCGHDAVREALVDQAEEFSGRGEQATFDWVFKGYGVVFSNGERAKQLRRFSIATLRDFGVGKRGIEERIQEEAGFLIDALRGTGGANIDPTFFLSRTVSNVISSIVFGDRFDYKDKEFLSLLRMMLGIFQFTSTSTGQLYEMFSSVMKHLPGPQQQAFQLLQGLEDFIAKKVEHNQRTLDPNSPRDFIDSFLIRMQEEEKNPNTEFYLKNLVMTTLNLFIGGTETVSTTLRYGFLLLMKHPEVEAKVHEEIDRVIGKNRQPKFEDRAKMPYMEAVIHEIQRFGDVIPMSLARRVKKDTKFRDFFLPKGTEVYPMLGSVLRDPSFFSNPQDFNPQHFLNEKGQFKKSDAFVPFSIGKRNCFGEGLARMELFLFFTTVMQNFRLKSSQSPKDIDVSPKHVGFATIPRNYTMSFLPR
Method in brief: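 Loss of fluorescence signal relative to acetonitrile vehicle reported CYP2A6 inhibition in a cell-free system using insect-cell-derived enzyme. Readings were taken at 0.5 h; top concentration in follow-up dose series was 20 uM.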

[14] = biological target: human CYP1A1, CYP1A1 (gene 1543) (UniProt P04798); assay: NVS_ADME_hCYP1A1: NovaScreen (NVS) CYP450-related Enzyme Activity (ADME) Assay for human CYP1A1 (AID 2283100; active = hit-call score of the fitted dose curve at least 0.9, where 1 is the maximum)
Sequence of human CYP1A1, CYP1A1 (gene 1543) (P04798 whole entry, looked up): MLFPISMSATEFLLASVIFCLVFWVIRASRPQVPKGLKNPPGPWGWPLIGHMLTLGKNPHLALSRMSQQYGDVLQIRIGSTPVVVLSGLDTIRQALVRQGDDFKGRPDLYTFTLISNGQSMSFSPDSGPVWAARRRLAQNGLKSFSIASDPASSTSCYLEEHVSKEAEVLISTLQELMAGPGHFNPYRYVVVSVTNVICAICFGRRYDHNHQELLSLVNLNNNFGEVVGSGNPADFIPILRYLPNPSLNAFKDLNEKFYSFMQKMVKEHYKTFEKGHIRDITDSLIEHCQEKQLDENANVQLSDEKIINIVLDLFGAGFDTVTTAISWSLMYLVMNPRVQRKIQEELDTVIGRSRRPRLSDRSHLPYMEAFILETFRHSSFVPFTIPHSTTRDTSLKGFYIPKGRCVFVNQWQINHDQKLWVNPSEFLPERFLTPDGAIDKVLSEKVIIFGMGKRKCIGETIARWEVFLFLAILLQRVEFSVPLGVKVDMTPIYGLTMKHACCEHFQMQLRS
Method in brief: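 Inhibition of recombinant CYP1A1 turnover was assessed fluorometrically in a biochemical format 1 h after compound exposure. Testing began at 10 uM in duplicate and progressed to concentration series reaching 20 uM, with on-plate positive and negative controls.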

[15] = biological target: human CYP19A1, CYP19A1 (gene 1588) (UniProt P11511); assay: NVS_ADME_hCYP19A1: NovaScreen (NVS) CYP450-related Enzyme Activity (ADME) Assay for human CYP19A1 (AID 2283098; active = hit-call score of the fitted dose curve at least 0.9, where 1 is the maximum)
Sequence of human CYP19A1, CYP19A1 (gene 1588) (P11511 whole entry, looked up): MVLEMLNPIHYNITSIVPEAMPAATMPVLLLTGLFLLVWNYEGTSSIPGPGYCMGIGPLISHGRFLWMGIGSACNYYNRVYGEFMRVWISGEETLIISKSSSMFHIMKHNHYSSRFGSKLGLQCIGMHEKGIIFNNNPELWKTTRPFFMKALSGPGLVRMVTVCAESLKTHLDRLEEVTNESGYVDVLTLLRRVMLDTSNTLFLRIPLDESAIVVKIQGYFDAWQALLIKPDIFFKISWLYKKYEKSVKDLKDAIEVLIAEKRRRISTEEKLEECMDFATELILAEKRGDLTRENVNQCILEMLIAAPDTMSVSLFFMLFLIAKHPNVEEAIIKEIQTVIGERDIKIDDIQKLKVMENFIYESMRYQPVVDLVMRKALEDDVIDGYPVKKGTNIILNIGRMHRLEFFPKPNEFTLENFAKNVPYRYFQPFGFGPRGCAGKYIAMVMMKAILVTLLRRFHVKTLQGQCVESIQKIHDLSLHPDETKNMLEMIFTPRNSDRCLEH
Method in brief: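 Cell-free enzyme assay with recombinant protein and a specific fluorogenic substrate, read by fluorescence intensity 0.5 h after dosing. Primary screen ran in duplicate at 10 uM; actives were retested in concentration series. Loss of signal versus acetonitrile baseline.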

Measured: AC50

Sequence of Tumor necrosis factor (Homo sapiens) (P01375 whole entry, looked up): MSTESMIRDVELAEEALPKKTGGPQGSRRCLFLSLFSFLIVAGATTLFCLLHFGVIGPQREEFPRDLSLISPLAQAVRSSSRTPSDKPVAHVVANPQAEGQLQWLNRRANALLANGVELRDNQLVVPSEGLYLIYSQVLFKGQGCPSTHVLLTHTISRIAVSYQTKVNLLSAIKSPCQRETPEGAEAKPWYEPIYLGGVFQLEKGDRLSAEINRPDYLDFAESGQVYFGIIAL
Sequence of E-selectin (Homo sapiens) (P16581 whole entry, looked up): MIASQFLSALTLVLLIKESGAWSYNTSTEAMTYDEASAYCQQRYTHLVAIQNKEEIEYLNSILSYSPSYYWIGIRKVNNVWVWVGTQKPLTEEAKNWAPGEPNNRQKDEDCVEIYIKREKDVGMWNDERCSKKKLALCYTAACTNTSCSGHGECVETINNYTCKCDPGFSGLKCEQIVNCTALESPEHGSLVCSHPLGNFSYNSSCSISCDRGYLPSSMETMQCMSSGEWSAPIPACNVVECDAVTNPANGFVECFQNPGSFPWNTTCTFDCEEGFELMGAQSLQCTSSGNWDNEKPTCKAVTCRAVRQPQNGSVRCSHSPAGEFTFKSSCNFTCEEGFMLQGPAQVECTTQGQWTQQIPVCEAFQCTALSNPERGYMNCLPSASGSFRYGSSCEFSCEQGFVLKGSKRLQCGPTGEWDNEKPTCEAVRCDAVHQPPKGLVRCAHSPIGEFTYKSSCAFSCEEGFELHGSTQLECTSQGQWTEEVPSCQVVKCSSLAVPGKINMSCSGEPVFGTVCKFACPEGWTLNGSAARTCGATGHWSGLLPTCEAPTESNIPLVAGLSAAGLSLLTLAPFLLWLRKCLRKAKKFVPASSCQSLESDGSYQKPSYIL

NCC(F)(F)C(F)(F)C(F)(F)C(F)(F)C(F)(F)C(F)(F)C(F)(F)F
active: [11] 43.6 µM
inactive: [1] | [2] | [3] | [4] | [5] | [6] | CD38, CD38 (gene 952) | CD40, CD40 (gene 958) | CD69, CD69 (gene 969) | [7] | [8] | [9] | [10] | [11] | [12]

OCCC(F)(F)C(F)(F)C(F)(F)C(F)(F)C(F)(F)C(F)(F)F
active: [3] 46.8 µM | [6] 48.9 µM | CD40, CD40 (gene 958) 56.3 µM | CD69, CD69 (gene 969) 51.3 µM | [8] 54.9 µM | [9] 53.2 µM | [10] 46.1 µM | [11] 49.8 µM and 50.9 µM | [12] 53.1 µM
inactive: [1] | [2] | [3] | [4] | [5] | [6] | CD40, CD40 (gene 958) | CD69, CD69 (gene 969) | [7] | [8] | [9] | [10] | [11] | [12]

CC(=O)NC1(c2cccc(F)c2)CCN(CC[C@@]2(c3ccc(Cl)c(Cl)c3)CN(c3ccccc3)C(=O)CO2)CC1
inactive: [2] | [3] | [4] | [5] | [8] | [9] | [11] | [13] | [14]
active: [1] 16.6 µM | [6] 16.6 µM | CD38, CD38 (gene 952) 26.7 µM | CD40, CD40 (gene 958) 30.5 µM | CD69, CD69 (gene 969) 25.2 µM | [7] 27.5 µM | [10] 6.76 µM | [12] 24.6 µM

C=C(C)C(=O)OCCC(F)(F)C(F)(F)C(F)(F)C(F)(F)C(F)(F)C(F)(F)F
active: [11] 11.2 µM
inactive: [1] | [2] | [3] | [4] | [5] | [6] | CD38, CD38 (gene 952) | CD40, CD40 (gene 958) | CD69, CD69 (gene 969) | [7] | [8] | [9] | [10] | [11] | [12] | [15]

CN1CCC[C@H]1c1cccnc1
inactive: [1] | [2] | [3] | [4] | [5] | [6] | CD38, CD38 (gene 952) | CD40, CD40 (gene 958) | CD69, CD69 (gene 969) | [7] | [8] | [9] | [10] | [11] | [12]

COCC(C)O (stereo not drawn)
inactive: [1] | [2] | [3] | [4] | [5] | [6] | CD38, CD38 (gene 952) | CD40, CD40 (gene 958) | CD69, CD69 (gene 969) | [7] | [8] | [9] | [10] | [11] | [12]
